HTT aggregate: inhibitors of mutant huntingtin aggregate formation in PC12 cells. hit rate 1.1% among 220,000. PC12 HttQ103-GFP aggregates, Acumen cytometry, 40 h. AID 1688. Potency, µM (series often up to 46.1 µM), actives largely listed as inhibitors; further: nearly all actives have a fitted effect of over 60% in size
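Quantitative HTS on tebufenozide-induced (100 nM) PC12 cells stably expressing polyQ103 Huntingtin exon 1–GFP. Reduction of bright GFP aggregates, detected by laser scanning cytometry after lysis, identified actives across the titration.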
ERK EGF inh: blocks ERK signaling stimulated by EGF | HEK293-V1b, EGF-stimulated phospho-ERK AlphaScreen | Potency, µM (titrated, usually from 11.5 µM), hits mostly inhibitors | hit rate 0.41% among 130,000; further: nearly all actives have a fitted effect of over 55% in size
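Readout: AlphaScreen signal for phosphorylated ERK in lysed HEK293 cells stably expressing V1b. Stimulus 25 nM EGF, 5 min, following 30 min compound exposure. Data scaled to DMSO basal and full EGF activation.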
HTT cytoprotect: Huntington cell model cytoprotection by ATP luminescence; PC12 HTT-Q103 induced, cytoprotection, ATP luminescence, 40 h; Potency, µM (highest dose often 56.4 µM), most hits filed as activators; hit rate 0.14% among 230,000; AID 1471; further: nearly all actives have a fitted effect of over 45% in size
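Compounds added alongside 100 nM tebufenozide, which induces toxic Q103 huntingtin exon 1-GFP in stable PC12 cells; surviving cells quantified by luminescent ATP measurement. Medium: phenol red-free DMEM, 5% equine and 5% calf serum.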
Of the large screens only hits and unclear results are named; the others gave an inactive call. An excerpt weighted towards active compounds, which were near 1.4% of everything screened. The call rests on the fitted dose curve; in most records, active means well fitted curve in the direction sought with a large enough effect; inconclusive means small, poorly fitted or top-dose-only effect, or another doubt; inactive means no such curve, though single readings can be large; an effect the other way counts as inactive or inconclusive.

C=C(CO)[C@H]1Cc2c(ccc3c2O[C@H]2COc4cc(OC)c(OC)cc4[C@@H]2C3=O)O1	none (no result: HTT aggregate, ERK EGF inh)
CN1[C@@H]2CC[C@H]1CC(OC(c1ccccc1)c1ccccc1)C2 (some centres not stated)	none (no result: ERK EGF inh)
O=C(O)CSc1nnc(CNc2ccc(F)cc2)n1-c1ccccc1	none
CCOC(=O)c1c(NC(=O)c2ccco2)sc2c1CCCC2	none (no result: ERK EGF inh)
COc1ccccc1N1CCN(C(=O)c2oc3ccc(Br)cc3c2C)CC1	none (no result: HTT cytoprotect)
Cc1cc(O)c(C)c(O)c1C(=O)O	none (no result: HTT aggregate)
CCCCCCCn1ccc(=N)cc1	HTT aggregate 1.12µM (no result: ERK EGF inh)
Cc1ccc(C)c(N2CCN(CCCNC(=O)Cn3cccc3C(=O)c3ccccc3C)CC2)c1	HTT aggregate 15.8µM
COc1ccc([C@@H]2CC(=O)c3c(O)cc(O[C@@H]4O[C@@H](CO[C@@H]5O[C@@H](C)[C@@H](O)[C@@H](O)[C@H]5O)[C@@H](O)[C@@H](O)[C@H]4O)cc3O2)cc1O	none (no result: HTT aggregate, ERK EGF inh)
Cc1cccc(C(C)C)c1NC(=O)COC(=O)Cc1ccsc1	none (no result: ERK EGF inh)
CCCCC1(COC(=O)CCC(=O)O)C(=O)N(c2ccccc2)N(c2ccccc2)C1=O	none
COc1ccccc1CN1C[C@@H]2C[C@@H](c3ccccc3C)N3CCC[C@@]23C1=O	none
O=C(c1ccc2c(c1)OCO2)N1CCCCC1	none (no result: HTT aggregate)
N#Cc1ccc(OC(=O)c2ccc(N=C(N)N)cc2)cc1	none (no result: HTT aggregate, ERK EGF inh)
CCN(CC)S(=O)(=O)c1cccc(C(=O)c2c(C)cc3ccccn23)c1	none
COc1ccc(N2CCN(C(=O)c3ccc(C)cc3Cl)CC2)cc1	none (no result: ERK EGF inh)
Cc1cccc2c1Oc1ccccc1[C@@H]2NC(=O)c1ccc([N+](=O)[O-])cc1	none (no result: HTT aggregate, ERK EGF inh)
COc1cc2c(C#N)c(N3CCCCC3)nc(N)c2c(N)n1	HTT aggregate 11µM (no result: ERK EGF inh)
CCN(CC)S(=O)(=O)c1ccc(NN)nc1	none
COc1ccc(NS(=O)(=O)c2cccc(NC(=O)c3ccc(Cl)nc3)c2)cc1	HTT aggregate 2.51µM, ERK EGF inh inconclusive
O=C(Nc1cccc(S(=O)(=O)Nc2ccc(Cl)cc2)c1)c1ccc(Cl)nc1	HTT aggregate inconclusive (no result: ERK EGF inh)
Cc1sc(NC(=O)c2ccco2)c(C(c2cccnc2)N2CCN(CCO)CC2)c1C (configuration not stated)	none
COC(=O)C1=C(C(=O)OC)[C@@H]2N(Cc3ccccc3)c3ccccc3[C@@]23C[C@@H](C(=O)OC)N(C(=O)c2ccco2)C3=N1	none (no result: HTT aggregate, ERK EGF inh)
COC(=O)c1ccc(C(/C=C/[C@@H](C)C(=O)N(C)Cc2ccccc2)NC(=O)OCc2ccccc2)cc1 (some centres not stated)	none (no result: HTT aggregate)
CCCN(CCC)c1ncnc2nc[nH]c12	HTT aggregate 7.94µM (no result: ERK EGF inh)
Cc1cccc(C)c1NC(=O)COC(=O)Cc1ccsc1	HTT aggregate 20µM
CN(Cc1ccccc1)c1ccc2nnc(-c3ccccc3)n2n1	HTT aggregate 35µM (no result: HTT cytoprotect)
O=C(N/N=C/c1cn(-c2ccccc2)nc1-c1cccnc1)c1cccnc1	none
Cc1c(CCOC(=O)CC23CC4CC(CC(C4)C2)C3)sc[n+]1Cc1ccccc1	HTT aggregate 11.2µM (no result: ERK EGF inh)
Cc1ccccc1CN1C[C@@H]2C[C@@H](c3cnc(N4CCOCC4)s3)N3CCC[C@@]23C1=O	HTT aggregate 2.51µM
COc1ccc2[nH]c3c(N4CCC(O)(c5cccc(C(F)(F)F)c5)CC4)ncnc3c2c1	HTT aggregate inconclusive (no result: ERK EGF inh)
CC1(C)Cc2c(ccc3ccccc23)C(=O)N1	HTT aggregate 11µM (no result: ERK EGF inh)
CCOc1ccc(C(=O)Nc2cc(-c3nc4ccccc4[nH]3)ccc2C)cc1[N+](=O)[O-]	none (no result: ERK EGF inh)
COc1ccc2cc3c(N)nn(C(=O)c4cccc([N+](=O)[O-])c4)c3nc2c1	HTT aggregate 3.5µM
O=C(Nc1cccnc1)C1CCC(CNS(=O)(=O)c2cccc3nsnc23)CC1 (configuration not stated)	none
C=CCC1(O)C=CCC2C3C4C(OC(C)(C)C)C2C1C34 (configuration not stated)	none (no result: HTT aggregate, ERK EGF inh)
CCN(CC)S(=O)(=O)c1ccc(Oc2cccc(C(C)=O)c2)nc1	HTT aggregate 5.6µM (no result: ERK EGF inh)
CC1=C2[C@H](/C=C(\C)C(=O)O)CC[C@@H](C)[C@H]2CC1	none (no result: HTT aggregate, ERK EGF inh)
CC(C)N=C(N)/N=C(\N)Nc1ccc(Cl)cc1	none
COc1ccc(NC(=S)N2CCC(C(=O)c3ccc(F)cc3)CC2)c(OC)c1	none
O=c1cc(-c2ccc(O)c(O)c2)oc2ccccc12	none (no result: HTT aggregate)
COC(=O)[C@@H]1[C@@H](C)N(CCc2cc(OC)c(OC)c(OC)c2)C(=O)N[C@H]1c1ccccc1	none (no result: HTT aggregate, ERK EGF inh)
COc1ccc2[nH]c3c(N4CCN(Cc5ccc6c(c5)OCO6)CC4)ncnc3c2c1	HTT aggregate 13µM (no result: ERK EGF inh)
Cc1ccc(/C=N/NC(=O)c2ccccc2OCc2cccc(Br)c2)o1	ERK EGF inh 22.4µM
Cc1ccc(NC(=S)N2CCCN(Cc3ccc(F)cc3)C2)c(C)c1	none
CC1(C)Cc2ccccc2C(NNC(=O)c2ccccn2)=N1	HTT aggregate 17.8µM (no result: ERK EGF inh)
Cc1ccc2[nH]c3c(N4CCc5ccccc5C4)ncnc3c2c1	HTT aggregate 3.5µM (no result: ERK EGF inh)
CC1(C)CC(C(CCN(Cc2ccccc2)C(=O)c2ccco2)c2ccc(F)cc2)CCO1 (configuration not stated)	HTT aggregate inconclusive, ERK EGF inh 22.4µM
CN=CC1=C(O)CC(C)(C)CC1=O	none (no result: ERK EGF inh)
COC(=O)[C@@]1(Cc2ccccc2)[C@H]2c3cc(C(=O)N(C)C)n(CCN4CNCC4=O)c3C[C@H]2CN1C(=O)c1ccccc1	none (no result: HTT aggregate)
COc1ccc(NC(=O)c2cccc([N+](=O)[O-])c2)cc1	none
CC1(C)CC(=O)C(C=NCC(N)=O)=C(O)C1	HTT aggregate 11.2µM (no result: ERK EGF inh)
COc1cc(OC)cc(C(=O)NCC(=O)OCC(=O)/C=C2/N(C)c3ccccc3C2(C)C)c1	ERK EGF inh inconclusive
COc1ccc(-c2nc(N)n(C(=O)Cc3ccccc3)n2)cc1	none (no result: ERK EGF inh)
CC(O)C(NS(=O)(=O)c1ccc(Cl)cc1)C(=O)OCC(=O)c1c[nH]c2ccccc12 (configuration not stated)	none
Cc1csc2c(NC3CCN(Cc4ccccc4)CC3)ncnc12	none
COC(=O)N[C@@H](c1cccc(C)c1)C(C(C)=O)C(=O)OC (some centres not stated)	none (no result: HTT aggregate)
O=C1S/C(=C\c2ccc(N3CCOCC3)o2)C(=O)N1c1ccccc1	HTT aggregate 15.8µM
COc1ccc2[nH]cc(C(=O)CN3CCCC(C)C3)c2c1 (configuration not stated)	none (no result: ERK EGF inh)
Cc1cc(C(=O)CSc2nc3ccccc3[nH]2)c(C)n1Cc1ccco1	ERK EGF inh 18µM
Cc1ccccc1C(=O)c1cccn1CC(=O)NCCN1CCN(c2cccc(C)c2C)CC1	HTT aggregate inconclusive (no result: ERK EGF inh)
CC(C)=CCC/C(C)=C/CO/N=C1/C[C@@H](O)[C@@H](O)[C@@H]2[C@@H]3C(=O)N(Cc4ccc5c(c4)OCO5)C(=O)[C@H]3CC[C@@H]12	none (no result: HTT aggregate, ERK EGF inh)
CN(C)S(=O)(=O)c1ccc(Oc2ccccc2)cc1	none (no result: ERK EGF inh)
COCCn1c(=O)c(CCc2ccccc2)nc2cnc(Nc3ccccc3)nc21	none (no result: HTT aggregate, ERK EGF inh)
C=CCn1c(C)cc(C(=O)CSc2nc3ccccc3[nH]2)c1C	HTT aggregate inconclusive (no result: ERK EGF inh)
c1ccc(CN2CCC(Nc3ncnc4sccc34)CC2)cc1	HTT aggregate 10µM
O=c1cc(-c2ccccc2)oc2cc(O[C@H]3O[C@H](CO)[C@@H](O)[C@H](O)[C@@H]3O)c(O)c(O)c12	none (no result: HTT aggregate, ERK EGF inh)
CC(=O)/C=C\C1[C@]2(C)CCCC(C)(C)C2CC[C@@]1(C)O (some centres not stated)	none (no result: HTT aggregate, HTT cytoprotect)

From PubChem BioAssay
